# Screens from PubChem.
# Shown are actives, neighbours in structure and some others; about 5.6% of the full set was active somewhere.
# PKM2 activator: activators of human pyruvate kinase M2; P14618; Potency, µM (titrated, usually from 57.5 µM), inactives show top-dose activation, usual class: activators; AID 1631; 260,000 compounds, 0.34% hits; purified PKM2, Kinase-Glo ATP luminescence, activation; response scale: 0% is enzyme alone, no compound; also: potency is read from the fitted curve at half-maximal effect; nearly all actives have a fitted effect of over 55% in size
# Target sequence (P14618 whole entry, looked up): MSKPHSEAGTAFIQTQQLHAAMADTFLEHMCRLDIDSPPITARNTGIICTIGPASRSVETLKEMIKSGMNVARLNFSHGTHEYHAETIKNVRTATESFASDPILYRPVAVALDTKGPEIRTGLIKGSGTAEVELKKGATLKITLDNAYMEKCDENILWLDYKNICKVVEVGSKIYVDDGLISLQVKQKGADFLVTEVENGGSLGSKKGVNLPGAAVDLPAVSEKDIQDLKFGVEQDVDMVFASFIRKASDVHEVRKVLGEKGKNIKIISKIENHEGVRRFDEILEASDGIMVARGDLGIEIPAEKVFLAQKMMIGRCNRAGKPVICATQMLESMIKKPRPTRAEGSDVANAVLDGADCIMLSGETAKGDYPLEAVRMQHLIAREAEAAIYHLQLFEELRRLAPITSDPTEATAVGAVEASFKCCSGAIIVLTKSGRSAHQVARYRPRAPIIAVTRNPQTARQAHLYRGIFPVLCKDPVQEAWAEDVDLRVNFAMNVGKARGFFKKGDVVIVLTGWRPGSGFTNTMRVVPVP
#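 Kinase-Glo luminescence reports ATP generated from ADP (0.1 mM) and PEP (0.5 mM) by purified hPK-M2 after 1 h at room temperature, pH 7.2 imidazole buffer; intermediate enzyme activity allows detecting inhibitors and activators.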
# RORgamma inh: blocks mouse ROR gamma transcriptional activity; P51450; Drosophila S2 Gal4-RORgamma UAS-luciferase reporter, 20 h; Potency, µM (doses to about 53.6 µM), inactives show at the highest dose activity change, negative = inhibition, usual class: inhibitors; 310,000 compounds, 5.4% hits; also: potency is read from the fitted curve at half-maximal effect; nearly all actives have a fitted effect of over 60% in size
#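 A Gal4/UAS one-hybrid system in insect cells: metallothionein-promoter Gal4–ROR gamma fusion plus Photinus luciferase reporter. Copper sulfate 700 uM final, 20 hr ambient incubation, luminescent detection after 10 min with reagent.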
# Six1-Eya2 blk: blocks human Six1 binding to Eya2; Q15475+O00167; AlphaScreen GST-Six1/His-Eya2 binding, biochemical; hits give low values; activity change, % (test concentration not listed); 360,000 compounds, 0.56% hits; in the data active = activity change below about -65%; inconclusive = mostly about -30% to -63%
#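 Compounds are tested against tagged Six1 and Eya2 proteins bridged by glutathione donor and nickel acceptor beads; after a one-hour incubation at 37 °C without light, AlphaScreen emission is recorded.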
# VP16 counter: inhibits Gal4-VP16 luciferase reporter, ROR gamma counter-screen; Drosophila S2 Gal4-VP16 UAS-luciferase, luminescence, 20 h; Potency, µM (doses to about 53.6 µM), for the others: at the highest dose activity, negative = inhibition, most hits filed as inhibitors; 310,000 compounds, 3.5% hits; AID 2546;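 also: Gal4-VP16 expression switched on by copper sulfate through the metallothionein promoter; potency is read from the fitted curve at half-maximal effect; nearly all actives have a fitted effect of over 50% in size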
# CtBP-E1A blk: blocks the CtBP interaction with E1A. activity change, % (test concentration not listed). AlphaScreen GST-E1A/His-CtBP binding, 1536-well; hits give low values. 340,000 compounds, 0.49% hits; in the data active = activity change below about -65%; inconclusive = mostly about -30% to -63%
#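 AlphaScreen with 125 nM GST-E1A and 125 nM His-CtBP (5X stocks) in Tris pH 8.0, 300 mM NaCl, BSA, Tween 20, TCEP. Compounds preincubated 2 h at 37 deg C, then glutathione donor/nickel acceptor beads added for 1 h at 37 deg C in dark.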
# * = called active by the depositor; ? = inconclusive; · = no result given; [ ] = another dose, or the depositor's remark. Unless noted, calls follow the shape of the dose curve; as a rule, active = well fitted curve in the direction sought with a large enough effect; inconclusive = small, poorly fitted or top-dose-only effect, or another doubt; inactive = no such curve, though single readings can be large; an effect the other way counts as inactive or inconclusive. % is scaled to controls: 0 for no effect and ±100 for the full control effect.
SMILES,PKM2 activator,RORgamma inh,Six1-Eya2 blk,VP16 counter,CtBP-E1A blk
CC(=O)Oc1ccc(/C=C2/CCc3ccccc3C2=O)cc1,-41%,8.9µM*,4,10µM*,3
NC(Cc1ccc(C(F)(F)F)cc1)c1csc(Nc2ccc(S(N)(=O)=O)cc2)n1 (stereo unspecified),·,·,-6,·,-4
O=C(Nc1ccccn1)C1CCN(c2ncnc3c2nc2n3CCCCC2)CC1,-5%[0.46 µM],-43%,15,-5%,·
CC(CN1CCOCC1)OC(=O)c1cccs1 (stereo unspecified),-4%,-2%,13,-22%,-5
O=C(CN1CCN(C(c2ccccc2)c2ccccc2)CC1)NC(=O)NCc1ccco1,-1%,-16%,-5,-7%,-2
NC(=O)c1c(NC(=O)C2c3ccccc3Oc3ccccc32)sc2c1CCCCC2,-2%,0%,-1,25%,0
Cc1ccc(CNC(=O)C2CCC(CNS(=O)(=O)c3cccs3)CC2)cc1 (stereo unspecified),-1%,11%,5,6%,6
Oc1ccc(Br)cc1-c1ccn[nH]1,-2%,2.8µM*,1,6.3µM*,2
CCCSc1cc(NCCOC(=O)CCC)c([N+](=O)[O-])c2nonc12,0%,?,-23,?,-2
Cc1ccc(OCCn2c(CCNC(=O)C(C)C)nc3ccccc32)cc1,1%,4%,-7,0%,-6
Cc1nc(-c2ccccc2)cc(-c2ccccc2)n1,·,·,31,·,26
Cc1cccc(NC(=S)NC(=O)/C=C/c2ccco2)c1,3%,4.5µM*,-17,?,-17
Cc1ccc2cc(/C=N/NC(=O)CN3CCCCC3)c(Cl)nc2c1,-2%,36%,-1,-4%,·
CC(C)(CO)C(O)C(=O)NCCCO (stereo unspecified),·,·,3,·,-4
C=CCn1c(C(C)C)nc2ccccc21,-10%,11µM*,3,-5%[10 µM],-19
O=C(N/N=C/C(Cl)=C/c1ccccc1)c1cnccn1,3%,-16%,?,?,-92*
O=C(Nc1ccc(Br)cc1F)c1ccc2c(c1)OCCO2,-9%,7.9µM*,13,?,13
Cc1ccc(C(C2=C(O)CC(C)(C)CC2=O)C2C(=O)CC(C)(C)CC2=O)s1 (stereo unspecified),19%,12%,7,10%,-2
Cc1cccc(N2C(=O)CC(Sc3nc(-c4ccccc4)c4cc(Cl)ccc4n3)C2=O)c1 (stereo unspecified),-2%,2.8µM*,0,?,-2
Cn1c(-c2ccccc2)cnc1SCC(=O)N1CCCCC1,1%,5µM*,7,8.9µM*,-5
O=C(Nc1ccc(C(F)(F)F)cc1)C1CCN(S(=O)(=O)c2ccc(N3CCCC3=O)cc2)CC1,0%,-7%,7,3.5µM*,·
O=Cc1ccc(-c2nc3ccccc3s2)o1,-36%,4.5µM*,-9,7.9µM*,2
CCc1ccc(C(=O)Nc2cccc(-c3nn[nH]n3)c2)s1,-4%,-18%,-10,-27%,-4
C=CCn1c(C(O)c2ccccc2)nc2ccccc21 (stereo unspecified),2%,1%,-15,6%,9
O=C(/C=C/c1ccc(F)cc1)NC(=S)NC1CCCCC1,-10%,?,3,-5%,·
SMILES,PKM2 activator,RORgamma inh,Six1-Eya2 blk,VP16 counter,CtBP-E1A blk
COc1cccc(Cn2c(=O)c(CCc3ccccc3)nc3cnc(OC)nc32)c1,·,23%,·,-4%,·
CN(CC(=O)NCCc1ccccc1)S(=O)(=O)c1ccc(Br)s1,-4%,1%,-1,-21%,1
CN(C)c1ccc(C(=O)OCC(=O)NC2CCCCCC2)cc1,20%,40%,5,3%,-1
S=C(N/N=C1\C2CN3CCN(C2)CC1(c1ccccc1)C3)Nc1ccccc1,2%,5µM*,-16,2.8µM*,-16
Brc1ccc(OCCCOc2cccc3cccnc23)cc1,1%,?,0,?,7
Cc1ccc(CN2C(=O)C(C)Oc3ccc(C)cc32)cc1 (stereo unspecified),·,·,28,·,29
Clc1ccc(-c2ccn[nH]2)cc1,-6%,-33%,9,-17%,-1
O=C(Cn1cnc2cc([N+](=O)[O-])ccc2c1=O)NCc1ccccc1,4%,9%,-30,-13%,8
COc1cccc(CNS(=O)(=O)c2ccccc2Br)c1OC,·,·,5,·,5
O=c1cc(-c2cccs2)oc2ccc(Cl)cc12,1%,-13%,-5,-1%,-8
O=C(Nc1nccs1)c1ccc(COc2ccc(Cl)cc2)o1,1%,13µM*,-7,-29%,-10
CC(=O)c1ccc(NC(=O)CSc2ccc(-c3ccc(-n4cccn4)cc3)nn2)cc1,·,·,-5,·,7
Cc1ccc2c(c1)c1nnc(SCC(=O)N3CCCc4ccccc43)nc1n2CC(=O)O,-32%,21%,-78*,-4%,-88*
COc1cccc(NC(=O)CN(c2ccc([N+](=O)[O-])cc2)S(=O)(=O)c2ccccc2)c1,4µM*,?,0,-9%,4
Cc1cccc(CC2S/C(=N/c3ccccn3)NC2=O)c1 (stereo unspecified),2%,1.3µM*,-7,?,0
O=C(N/N=C/c1ccc(-c2cccc([N+](=O)[O-])c2)o1)c1ccccc1O,-5%,3.2µM*,-11,2.2µM*,-11
O=C(NC(=S)Nc1ccccc1)c1cccs1,3%,5µM*,-8,8.9µM*,-2
O=C(Cc1cccc(NC(=O)C2CCCN(C(=O)C3CCC3)C2)c1)Nc1cccc(C(=O)N2CCCC2)c1 (stereo unspecified),·,·,4,·,2
c1ccc2sc(Sc3ncnc4sccc34)nc2c1,-6%,10µM*,-4,?,6
O=[N+]([O-])c1ccc(/C=N/n2cn[nH]c2=S)cc1,-2%,13µM*,16,?,-10
CN(N)c1nc(-c2ccccc2)cc(-c2ccccc2)n1,-1%,13µM*,11,?,-3
CCOC(=O)CC1Sc2ccccc2NC1=S (stereo unspecified),-30%,3.5µM*,-3,?,4
CC(=O)c1ccc(NC(=S)NC2CCCC(C)C2C)cc1 (stereo unspecified),?,5µM*,9,?,6
CCOC(=O)C1(Cc2ccccc2)CCN(Cc2nccn2CC)CC1,0%,7.9µM*,-23,?,-23
O=C(NC(=S)NNS(=O)(=O)c1ccccc1)c1cccnc1,-5%,?,3,-10%,0
O=C(O)CCSc1ccccn1,0%,-9%,5,-4%,-1
Cc1cccc(/C(N)=N/OC(=O)c2ccc3c(c2)OCO3)c1,-75%,10µM*,-4,?,9
Cc1cccc(NC(=S)NC(=O)c2oc3ccccc3c2C)n1,-1%,8.9µM*,-2,17%,6
CCn1c(=O)cc(C(=O)OC)sc1=Nc1ccc(F)c(F)c1,-15%,22µM*,4,?,1
